From PubChem BioAssay (EPA / NIEHS)
Active and inactive are the calls of the source. The calls were made as follows: active = hit-call score of the fitted dose curve at least 0.9, where 1 is the maximum; inactive = score below 0.9.

Experiments:
[1] = ATG_E_Box_CIS: Attagene CIS-FACTORIAL HepG2 Assay for human Enhancer Box (E-box) (AID 2282936); settings: HepG2 E-box cis-reporter transcription, actives raise or lower the signal
Outline: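 Fluorescent reporter fragments separated by capillary electrophoresis gave the signal; mRNA came from HepG2 cells transfected with cis-element reporters and treated 24 h. Curves fitted bidirectionally relative to DMSO controls.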

[2] = ATG_M_61_CIS: Attagene CIS-FACTORIAL HepG2 Assay for M61 Transcription Factor (Internal Marker) (AID 2282937); settings: HepG2 Attagene CIS-FACTORIAL M61 internal marker reporter; actives raise or lower the signal
Outline: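 Human liver HepG2, transient MRTU transfection (cis promoter elements), 24 h compound. Total RNA → oligo(dT) RT → PCR → FAM label → HpaI → CE. Internal background marker; bidirectional fitting, DMSO = baseline.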

[3] = ATG_EGR_CIS: Attagene CIS-FACTORIAL HepG2 Assay for human Early Growth Response 1 (EGR1) (AID 2282938); settings: HepG2 Attagene CIS-FACTORIAL EGR reporter mRNA; actives raise or lower the signal
Outline: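 Transient transfection of human HepG2 with multiple cis-regulated reporter units, chemical exposure 24 h, total RNA isolated. Reverse transcription, PCR, fluorescent labelling and capillary electrophoresis quantify reporter transcripts; activity fitted bidirectionally against DMSO.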

[4] = ATG_M_19_CIS: Attagene CIS-FACTORIAL HepG2 Assay for M19 Transcription Factor (Internal Marker) (AID 2282939); settings: HepG2 Attagene CIS-FACTORIAL M19 internal marker reporter; actives raise or lower the signal
Outline: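 Signals come from fluorescence of labelled reporter-specific PCR fragments resolved by capillary electrophoresis, following 24 h treatment of HepG2 cells transfected with cis-promoter reporter units; activity was fitted in both directions relative to DMSO.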

[5] = ATG_ERE_CIS: Attagene CIS-FACTORIAL HepG2 Assay for Estrogen Response Element (ERE) (AID 2282940); settings: HepG2 ERE cis-reporter, Attagene RNA transcript; actives raise or lower the signal
Outline: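 Fluorescence of capillary-separated, FAM-labelled reporter cDNA fragments indicates reporter mRNA levels in HepG2 cells exposed to chemicals for 24 h. Transient transfection with cis-regulated units; data fitted in both directions against DMSO.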

[6] = ATG_Ets_CIS: Attagene CIS-FACTORIAL HepG2 Assay for human Erythroblast Transformation Specific (ETS) (AID 2282941); settings: HepG2 ETS cis-reporter transcription, actives raise or lower the signal
Outline: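 Multiplexed reporter transcript profiling: HepG2, 24 h treatment, total RNA to cDNA, PCR, 6-FAM labelling, HpaI cut, capillary electrophoresis. Gain- or loss-of-signal fitted against DMSO.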

[7] = molecular target: Hepatocyte nuclear factor 3-beta (Homo sapiens) (UniProt Q9Y261); test: ATG_FoxA2_CIS: Attagene CIS-FACTORIAL HepG2 Assay for human Forkhead box A2 (FOXA2) (AID 2282942); settings: HepG2 cis-reporter transcription factor activity, 24 h; actives raise or lower the signal
Chain of Hepatocyte nuclear factor 3-beta (Homo sapiens) (Q9Y261 whole entry, looked up): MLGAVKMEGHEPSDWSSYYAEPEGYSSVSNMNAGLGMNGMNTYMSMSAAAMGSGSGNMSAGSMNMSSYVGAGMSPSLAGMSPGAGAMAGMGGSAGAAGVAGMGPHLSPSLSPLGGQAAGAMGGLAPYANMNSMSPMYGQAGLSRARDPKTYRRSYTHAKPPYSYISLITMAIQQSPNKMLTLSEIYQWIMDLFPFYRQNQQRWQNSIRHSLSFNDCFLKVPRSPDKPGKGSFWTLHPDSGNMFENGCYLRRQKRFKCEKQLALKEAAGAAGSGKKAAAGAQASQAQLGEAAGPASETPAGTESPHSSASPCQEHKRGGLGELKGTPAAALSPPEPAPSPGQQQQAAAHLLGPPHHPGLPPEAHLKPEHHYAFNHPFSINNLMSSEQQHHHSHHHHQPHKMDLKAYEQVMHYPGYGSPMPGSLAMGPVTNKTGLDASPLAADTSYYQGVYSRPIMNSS
Outline: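 Transient MRTU transfection of HepG2 liver cells; 24 h treatment; total RNA → oligo(dT) RT → PCR → FAM primer extension → HpaI cut → CE. Bidirectional fit vs DMSO.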

[8] = ATG_FoxO_CIS: Attagene CIS-FACTORIAL HepG2 Assay for human Forkhead box O (FoxO) (AID 2282943); settings: HepG2 Attagene cis-reporter, FoxO element, mRNA; actives raise or lower the signal
Outline: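 Endogenous transcription factor activity read from multiplexed cis-promoter reporter transcripts in transiently transfected HepG2, 24 h after dosing. Reporter RNA measured via RT-PCR plus capillary electrophoresis of FAM-labeled products; gain or loss relative to DMSO.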

[9] = ATG_GATA_CIS: Attagene CIS-FACTORIAL HepG2 Assay for human GATA Binding Protein (AID 2282944); settings: HepG2 GATA cis-element reporter, Attagene multiplex mRNA; actives raise or lower the signal
Outline: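 After transfecting HepG2 cells with multiple cis-regulated reporter units, chemicals are dosed for 24 h; isolated RNA undergoes RT-PCR and fluorescent labeling before capillary electrophoresis, with activity expressed against DMSO.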

[10] = ATG_GLI_CIS: Attagene CIS-FACTORIAL HepG2 Assay for human Zinc Finger Protein GLI1 (AID 2282945); settings: HepG2, Attagene cis-factorial reporter mRNA, GLI element; actives raise or lower the signal
Outline: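 Bidirectional curve fits relative to DMSO, using reporter mRNA levels from RT-PCR plus capillary electrophoresis. Cells were HepG2 transiently carrying cis-regulated reporter constructs, harvested 24 h after dosing.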

[11] = ATG_GRE_CIS: Attagene CIS-FACTORIAL HepG2 Assay for human Glucocorticoid Response Elements (GRE) (AID 2282947); settings: HepG2 GRE cis-reporter, Attagene multiplex mRNA; actives raise or lower the signal
Outline: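 Multiplexed cis-reporter mRNA induction, HepG2, 24 h post-dose. RT-PCR, FAM-labelled, HpaI-digested amplicons by CE. Bidirectional fit vs DMSO.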

[12] = ATG_ISRE_CIS: Attagene CIS-FACTORIAL HepG2 Assay for human Interferon Regulatory Factor 1 (IRF1) binding to an Interferon-Stimulated Response Element (ISRE) (AID 2282948); settings: HepG2 ISRE cis-reporter (Attagene), mRNA transcription readout; actives raise or lower the signal
Outline: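 Signal reflects induction or loss of ISRE-linked reporter mRNA in transiently transfected HepG2 cells after a 24 h treatment, detected by fluorescent RT-PCR fragments on capillary electrophoresis and normalised to DMSO.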

[13] = ATG_M_32_CIS: Attagene CIS-FACTORIAL HepG2 Assay for M32 Transcription Factor (Internal Marker) (AID 2282949); settings: HepG2 Attagene cis-factorial M32 reporter, mRNA; actives raise or lower the signal;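 also: background control marker of the multiplexed CIS panel rather than a real target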
Outline: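 Using DMSO as baseline, bidirectional curve fits were applied to reporter mRNA signals. These came from transiently transfected HepG2 cells exposed for 24 h, with RNA analysed by RT-PCR, FAM primer extension, HpaI digestion and CE.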

[14] = ATG_M_06_CIS: Attagene CIS-FACTORIAL HepG2 Assay for M06 Transcription Factor (Internal Marker) (AID 2282950); settings: HepG2 Attagene CIS-FACTORIAL M06 internal marker reporter; actives raise or lower the signal
Outline: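 HepG2 liver cells, 24 h exposure. Reporter transcripts from transfected cis-element constructs quantified by RT-PCR/capillary electrophoresis fluorescence. Bidirectional curve fit against DMSO.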

[15] = molecular target: Hypoxia-inducible factor 1-alpha (Homo sapiens) (UniProt Q16665); test: ATG_HIF1a_CIS: Attagene CIS-FACTORIAL HepG2 Assay for human Hypoxia Inducible Factor 1 (HIF1A) (AID 2282951); settings: HepG2 Attagene cis-factorial HIF1a reporter transcription; actives raise or lower the signal
Chain of Hypoxia-inducible factor 1-alpha (Homo sapiens) (Q16665 whole entry, looked up, the tested form may be a part): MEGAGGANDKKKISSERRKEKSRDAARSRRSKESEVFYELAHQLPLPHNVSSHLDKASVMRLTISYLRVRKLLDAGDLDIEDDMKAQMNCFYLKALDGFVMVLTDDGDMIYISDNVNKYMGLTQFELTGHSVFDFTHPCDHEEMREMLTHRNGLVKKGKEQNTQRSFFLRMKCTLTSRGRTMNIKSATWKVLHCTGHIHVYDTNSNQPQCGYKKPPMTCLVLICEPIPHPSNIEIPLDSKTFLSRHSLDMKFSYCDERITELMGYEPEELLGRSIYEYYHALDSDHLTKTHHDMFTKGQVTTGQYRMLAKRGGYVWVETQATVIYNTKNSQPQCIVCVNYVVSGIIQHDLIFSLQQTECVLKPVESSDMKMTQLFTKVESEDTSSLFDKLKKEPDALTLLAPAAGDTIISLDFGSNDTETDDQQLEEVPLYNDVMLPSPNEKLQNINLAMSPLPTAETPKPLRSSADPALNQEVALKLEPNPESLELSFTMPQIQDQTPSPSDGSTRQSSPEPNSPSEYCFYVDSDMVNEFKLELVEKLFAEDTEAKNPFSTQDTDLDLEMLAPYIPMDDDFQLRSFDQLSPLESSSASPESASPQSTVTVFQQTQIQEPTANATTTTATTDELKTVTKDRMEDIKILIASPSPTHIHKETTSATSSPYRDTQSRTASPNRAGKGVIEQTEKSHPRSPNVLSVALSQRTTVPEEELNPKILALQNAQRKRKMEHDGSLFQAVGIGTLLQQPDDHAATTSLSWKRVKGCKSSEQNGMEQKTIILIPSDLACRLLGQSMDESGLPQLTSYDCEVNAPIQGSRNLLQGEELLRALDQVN
Outline: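 Transient MRTU transfection of human HepG2 liver cells, 24 h compound treatment, then total RNA isolation, oligo(dT) reverse transcription, PCR amplification, fluorescent labelling and capillary electrophoresis of reporter fragments. Gain or loss relative to DMSO.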

[16] = molecular target: Hepatocyte nuclear factor 6 (Homo sapiens) (UniProt Q9UBC0); test: ATG_HNF6_CIS: Attagene CIS-FACTORIAL HepG2 Assay for human Hepatocyte Nuclear Factor 6 (HNF6) (AID 2282952); settings: HepG2 Attagene cis-factorial HNF6 reporter transcription; actives raise or lower the signal
Chain of Hepatocyte nuclear factor 6 (Homo sapiens) (Q9UBC0 whole entry, looked up, the tested form may be a part): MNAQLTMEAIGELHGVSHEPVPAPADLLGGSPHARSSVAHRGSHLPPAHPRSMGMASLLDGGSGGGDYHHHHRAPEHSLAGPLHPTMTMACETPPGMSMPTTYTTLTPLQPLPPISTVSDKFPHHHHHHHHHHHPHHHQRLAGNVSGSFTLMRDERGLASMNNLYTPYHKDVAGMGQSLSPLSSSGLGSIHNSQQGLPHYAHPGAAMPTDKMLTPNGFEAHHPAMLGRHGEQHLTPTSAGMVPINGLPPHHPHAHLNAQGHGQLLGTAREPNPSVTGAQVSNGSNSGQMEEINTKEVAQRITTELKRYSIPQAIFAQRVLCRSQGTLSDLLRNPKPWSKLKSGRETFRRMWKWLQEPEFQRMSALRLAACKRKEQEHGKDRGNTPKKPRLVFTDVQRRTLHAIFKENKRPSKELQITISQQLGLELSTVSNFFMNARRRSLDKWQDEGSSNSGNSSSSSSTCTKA
Outline: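 First, HepG2 cells were transfected with the multiplexed cis reporter library and dosed with chemical for 24 h. Next, RNA was reverse-transcribed, PCR-amplified and fluorescently labelled. Finally, HpaI-digested fragments were read by capillary electrophoresis.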

[17] = molecular target: Heat shock factor protein 1 (Homo sapiens) (UniProt Q00613); test: ATG_HSE_CIS: Attagene CIS-FACTORIAL HepG2 Assay for human Heat Shock Transcription Factor 1 (HSE) (AID 2282953); settings: HepG2 HSE cis-reporter, Attagene RNA transcription; actives raise or lower the signal
Chain of Heat shock factor protein 1 (Homo sapiens) (Q00613 whole entry, looked up, the tested form may be a part): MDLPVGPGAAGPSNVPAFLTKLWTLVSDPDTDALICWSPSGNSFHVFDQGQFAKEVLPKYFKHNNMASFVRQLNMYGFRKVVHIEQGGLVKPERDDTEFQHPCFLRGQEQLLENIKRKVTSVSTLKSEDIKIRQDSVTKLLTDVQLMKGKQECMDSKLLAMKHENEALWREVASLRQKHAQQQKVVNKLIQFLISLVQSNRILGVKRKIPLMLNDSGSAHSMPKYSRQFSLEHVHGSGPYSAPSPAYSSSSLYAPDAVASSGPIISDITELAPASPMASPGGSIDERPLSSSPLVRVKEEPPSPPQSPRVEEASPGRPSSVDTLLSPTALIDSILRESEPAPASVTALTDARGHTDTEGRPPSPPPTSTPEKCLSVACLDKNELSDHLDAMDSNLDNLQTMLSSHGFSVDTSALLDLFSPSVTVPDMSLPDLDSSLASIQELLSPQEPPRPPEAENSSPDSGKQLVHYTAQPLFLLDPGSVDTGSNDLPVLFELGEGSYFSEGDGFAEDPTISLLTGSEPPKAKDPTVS
Outline: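 Endogenous transcription factor activity captured via cis-promoter reporter units transfected into HepG2; treatment lasted 24 h. Fluorescence intensity of reporter fragments analysed with bidirectional curve fitting, DMSO baseline.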

[18] = ATG_MRE_CIS: Attagene CIS-FACTORIAL HepG2 Assay for human Metal Responsive Element (MRE) (AID 2282954); settings: HepG2 MRE cis-reporter transcription, Attagene multiplex; actives raise or lower the signal
Outline: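 Multiplexed cis-reporter assay in human HepG2 liver cells, 24 h incubation with test chemical. Reporter transcripts measured by RT-PCR and capillary electrophoresis; values from bidirectional curve fitting versus DMSO.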

[19] = molecular target: Bile acid receptor (Homo sapiens) (UniProt Q96RI1); test: ATG_IR1_CIS: Attagene CIS-FACTORIAL HepG2 Assay for human Nuclear Receptor Subfamily 1 Group H Member 4 (NR1H4), IR1 submotif (AID 2282946); settings: IR1 reporter transcription, actives raise or lower the signal
Chain of Bile acid receptor (Homo sapiens) (Q96RI1 whole entry, looked up): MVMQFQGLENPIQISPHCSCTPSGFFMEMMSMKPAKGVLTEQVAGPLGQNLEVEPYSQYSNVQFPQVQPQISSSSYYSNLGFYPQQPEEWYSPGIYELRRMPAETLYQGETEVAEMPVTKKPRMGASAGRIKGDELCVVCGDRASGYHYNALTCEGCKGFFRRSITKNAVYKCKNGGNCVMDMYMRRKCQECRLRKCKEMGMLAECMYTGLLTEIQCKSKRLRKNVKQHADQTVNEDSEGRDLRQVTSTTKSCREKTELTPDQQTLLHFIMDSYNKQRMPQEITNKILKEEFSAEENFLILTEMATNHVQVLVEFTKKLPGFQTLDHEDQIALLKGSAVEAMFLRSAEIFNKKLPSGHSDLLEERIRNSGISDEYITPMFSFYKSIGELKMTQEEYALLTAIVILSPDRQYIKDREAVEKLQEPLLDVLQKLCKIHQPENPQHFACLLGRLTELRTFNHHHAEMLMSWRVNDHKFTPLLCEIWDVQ
Outline: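 HepG2 cells transiently transfected with multiplexed cis-element reporter units read endogenous transcription factor activity. After 24 h compound exposure, reporter mRNA was quantified by RT-PCR, fluorescent labelling, HpaI digestion and capillary electrophoresis; bidirectional fitting versus DMSO baseline.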

[20] = ATG_PBREM_CIS: Attagene CIS-FACTORIAL HepG2 Assay for human Phenobarbital-responsive Enhancer Module (PBREM) (AID 2282955); settings: HepG2 PBREM cis-reporter, Attagene multiplexed transcription; actives raise or lower the signal
Outline: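 Endogenous transcription factors in human liver HepG2 cells drive a PBREM cis-element reporter, whose transcript level after 24 h treatment is quantified by RT-PCR with capillary electrophoresis; activity fitted in both directions against DMSO.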

Measured: AC50

ClC1=C(Cl)C2(Cl)C3C(Cl)C=CC3C1(Cl)C2(Cl)Cl (centres undefined)
active: [3] 132 µM | [5] 24.4 µM | [18] 127 µM
not listed: [19] | [20]
inactive: all other assays above

CCCCCCCCn1sccc1=O
active: [3] 18.2 µM | [6] 14.8 µM | [8] 18.3 µM | [9] 18.4 µM | [10] 16.9 µM | [12] 17.6 µM | [16] 21 µM | [17] 16.7 µM | [18] 16.7 µM
not listed: [20]
inactive: all other assays above

C[N+](C)(C)CC1CO1 (centres undefined)
not listed: [11] | [19] | [20]
inactive: all other assays above

N#CC(Br)Br
active: [5] 76.7 µM
inactive: all other assays above

OCCCBr
not listed: [19] | [20]
inactive: all other assays above

CCCCCOC(=O)c1ccccc1C(=O)OCCCCC
active: [18] 151 µM
not listed: [19]
inactive: all other assays above

Cn1cc(-c2ccccc2)c(=O)c(-c2cccc(C(F)(F)F)c2)c1
active: [1] 55 µM | [12] 61.1 µM
not listed: [19] | [20]
inactive: all other assays above
